Measurements: the supplement of paper PMC10849652
Targets with a hit are over-represented here; the source holds about 8,800 in all. About 0.5% of all pairs of compound and target were hits. Values without a mark were called inactive.

Tests used:
Assay in all cases: log2 fold change, soluble protein after heating vs DMSO (PISA); higher = thermal stabilisation; K562 lysate, 10 uM; active = over 0.2 and 3.5 SD of the protein, either way, in both replicates (recomputed)
[1] = compound: CS(=O)(=O)CCNCc1ccc(-c2ccc3ncnc(Nc4ccc(OCc5cccc(F)c5)c(Cl)c4)c3c2)o1 [lapatinib]
How it was run: (§1)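 Thermal stability, expressed as log-two fold change relative to solvent controls, is given from duplicates. Crude K562 extract in PBS pH 7.4 with 1 mM MgCl2, at 1 mg/mL protein, was treated with 10 μM compound for 30 min and heated in aliquots for 3 min across 48°C-58°C. After pooling, adjustment to 0.5% NP-40 at 4°C and centrifugation at 21,000xg for 90 min, supernatant protein was measured by TMTpro 16plex LC-MS/MS with channel sums equalised.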

[2] = compound: CS(=O)(=O)N1CCN(Cc2cc3nc(-c4cccc5[nH]ncc45)nc(N4CCOCC4)c3s2)CC1 [pictilisib]
How it was run: as §1

[3] = compound: C[C@@H](Oc1cc(-c2cnn(C3CCNCC3)c2)cnc1N)c1c(Cl)ccc(F)c1Cl [crizotinib]
How it was run: as §1

[4] = compound: C[C@H](C1=CC=C(C=C1)C(=O)NC2=C3C=CNC3=NC=C2)N
How it was run: as §1

[5] = compound: C[C@H](Nc1ncnc2nc[nH]c12)c1cc2cccc(Cl)c2c(=O)n1-c1ccccc1 [duvelisib]
How it was run: as §1

[6] = compound: Cc1cc(Nc2cc(CN3CCOCC3)c3nc(C)c(Cc4ccc(Cl)cc4F)n3n2)n[nH]1 [gandotinib]
How it was run: as §1

[7] = compound: Cc1cc(Nc2cc(N3CCN(C)CC3)nc(Sc3ccc(NC(=O)C4CC4)cc3)n2)n[nH]1 [tozasertib]
How it was run: as §1

[8] = compound: Cc1ccc(-n2nc(C(C)(C)C)cc2NC(=O)Nc2ccc(OCCN3CCOCC3)c3ccccc23)cc1 [doramapimod]
How it was run: as §1

[9] = compound: Cc1ccc(NC(=O)c2ccc(CN3CC[C@H](N(C)C)C3)c(C(F)(F)F)c2)cc1Nc1nccc(-c2cncnc2)n1 [bafetinib]
How it was run: as §1

[10] = compound: Cc1cccc(CC(=O)N2CCc3c2ccc(-c2cn(C)c4ncnc(N)c24)c3F)n1
How it was run: as §1

[11] = compound: Cc1cn(-c2cc(NC(=O)c3ccc(C)c(Nc4nccc(-c5cccnc5)n4)c3)cc(C(F)(F)F)c2)cn1 [nilotinib]
How it was run: as §1

[12] = compound: Cc1nc(Nc2n[nH]c3c2CN(C(=O)N[C@H](CN(C)C)c2ccccc2)C3(C)C)c2sccc2n1
How it was run: as §1

[13] = compound: Cc1nc(Nc2ncc(C(=O)Nc3c(C)cccc3Cl)s2)cc(N2CCN(CCO)CC2)n1 [dasatinib]
How it was run: as §1

[14] = compound: Cc1ncc(-c2ccnc(Nc3ccc(S(C)(=O)=O)cc3)n2)n1C(C)C
How it was run: as §1

[15] = compound: Cn1cc(-c2ccc3c(c2)CCN3C(=O)Cc2cccc(C(F)(F)F)c2)c2c(N)ncnc21
How it was run: as §1

[16] = compound: Cn1cc(CNCC2CCN(c3ncc(C(=O)NO)cn3)CC2)c2ccccc21 [quisinostat]
How it was run: as §1

[17] = compound: Cn1cncc1[C@@](N)(c1ccc(Cl)cc1)c1ccc2c(c1)c(-c1cccc(Cl)c1)cc(=O)n2C [tipifarnib]
How it was run: as §1

[18] = compound: NC(=O)Nc1cc(-c2cccc(F)c2)sc1C(=O)N[C@H]1CCCNC1
How it was run: as §1

[19] = compound: NC(=O)c1cnc(N[C@@H]2CCCC[C@@H]2N)nc1Nc1cccc(-n2nccn2)c1
How it was run: as §1

[20] = compound: NC1(c2ccc(-c3nc4ccn5c(=O)[nH]nc5c4cc3-c3ccccc3)cc2)CCC1
How it was run: as §1

UniProt Q13601, sequence (Q13601 whole entry, looked up): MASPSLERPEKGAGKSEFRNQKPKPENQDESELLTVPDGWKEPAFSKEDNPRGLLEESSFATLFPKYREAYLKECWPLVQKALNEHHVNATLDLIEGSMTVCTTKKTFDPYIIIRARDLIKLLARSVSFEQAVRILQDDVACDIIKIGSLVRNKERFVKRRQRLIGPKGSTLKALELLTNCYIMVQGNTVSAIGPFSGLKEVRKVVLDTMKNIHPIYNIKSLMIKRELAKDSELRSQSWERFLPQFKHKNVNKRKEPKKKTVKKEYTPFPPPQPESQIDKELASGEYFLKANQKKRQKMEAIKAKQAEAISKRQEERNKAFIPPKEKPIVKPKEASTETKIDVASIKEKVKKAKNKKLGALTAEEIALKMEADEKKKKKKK
UniProt O14733, sequence (O14733 whole entry, looked up): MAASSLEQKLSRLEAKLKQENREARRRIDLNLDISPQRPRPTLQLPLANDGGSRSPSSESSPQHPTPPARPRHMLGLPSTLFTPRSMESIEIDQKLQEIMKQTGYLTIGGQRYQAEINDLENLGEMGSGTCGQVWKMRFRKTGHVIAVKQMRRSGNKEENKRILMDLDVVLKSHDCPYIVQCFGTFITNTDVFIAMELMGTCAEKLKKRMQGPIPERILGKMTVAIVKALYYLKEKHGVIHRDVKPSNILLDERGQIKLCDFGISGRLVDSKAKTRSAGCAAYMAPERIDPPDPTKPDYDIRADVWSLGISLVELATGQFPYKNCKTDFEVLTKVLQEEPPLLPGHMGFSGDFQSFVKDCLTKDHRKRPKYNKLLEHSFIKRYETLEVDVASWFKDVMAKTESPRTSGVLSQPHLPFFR
UniProt Q8NF37, sequence (Q8NF37 whole entry, looked up): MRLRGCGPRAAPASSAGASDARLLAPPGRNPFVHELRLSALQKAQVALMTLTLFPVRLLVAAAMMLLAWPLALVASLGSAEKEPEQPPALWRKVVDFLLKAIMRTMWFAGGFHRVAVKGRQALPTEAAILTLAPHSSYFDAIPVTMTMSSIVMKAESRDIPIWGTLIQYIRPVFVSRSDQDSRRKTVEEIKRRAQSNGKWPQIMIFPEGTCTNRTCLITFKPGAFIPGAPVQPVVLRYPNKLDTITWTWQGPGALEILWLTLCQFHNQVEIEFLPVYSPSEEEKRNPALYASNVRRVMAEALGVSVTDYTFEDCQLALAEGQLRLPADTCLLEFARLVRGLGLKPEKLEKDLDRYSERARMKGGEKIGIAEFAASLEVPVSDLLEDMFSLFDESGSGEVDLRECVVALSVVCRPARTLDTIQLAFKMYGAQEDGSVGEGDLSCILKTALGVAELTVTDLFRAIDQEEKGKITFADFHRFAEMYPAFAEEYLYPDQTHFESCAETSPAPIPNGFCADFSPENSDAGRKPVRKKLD
UniProt Q8N4C8, sequence (Q8N4C8 whole entry, looked up): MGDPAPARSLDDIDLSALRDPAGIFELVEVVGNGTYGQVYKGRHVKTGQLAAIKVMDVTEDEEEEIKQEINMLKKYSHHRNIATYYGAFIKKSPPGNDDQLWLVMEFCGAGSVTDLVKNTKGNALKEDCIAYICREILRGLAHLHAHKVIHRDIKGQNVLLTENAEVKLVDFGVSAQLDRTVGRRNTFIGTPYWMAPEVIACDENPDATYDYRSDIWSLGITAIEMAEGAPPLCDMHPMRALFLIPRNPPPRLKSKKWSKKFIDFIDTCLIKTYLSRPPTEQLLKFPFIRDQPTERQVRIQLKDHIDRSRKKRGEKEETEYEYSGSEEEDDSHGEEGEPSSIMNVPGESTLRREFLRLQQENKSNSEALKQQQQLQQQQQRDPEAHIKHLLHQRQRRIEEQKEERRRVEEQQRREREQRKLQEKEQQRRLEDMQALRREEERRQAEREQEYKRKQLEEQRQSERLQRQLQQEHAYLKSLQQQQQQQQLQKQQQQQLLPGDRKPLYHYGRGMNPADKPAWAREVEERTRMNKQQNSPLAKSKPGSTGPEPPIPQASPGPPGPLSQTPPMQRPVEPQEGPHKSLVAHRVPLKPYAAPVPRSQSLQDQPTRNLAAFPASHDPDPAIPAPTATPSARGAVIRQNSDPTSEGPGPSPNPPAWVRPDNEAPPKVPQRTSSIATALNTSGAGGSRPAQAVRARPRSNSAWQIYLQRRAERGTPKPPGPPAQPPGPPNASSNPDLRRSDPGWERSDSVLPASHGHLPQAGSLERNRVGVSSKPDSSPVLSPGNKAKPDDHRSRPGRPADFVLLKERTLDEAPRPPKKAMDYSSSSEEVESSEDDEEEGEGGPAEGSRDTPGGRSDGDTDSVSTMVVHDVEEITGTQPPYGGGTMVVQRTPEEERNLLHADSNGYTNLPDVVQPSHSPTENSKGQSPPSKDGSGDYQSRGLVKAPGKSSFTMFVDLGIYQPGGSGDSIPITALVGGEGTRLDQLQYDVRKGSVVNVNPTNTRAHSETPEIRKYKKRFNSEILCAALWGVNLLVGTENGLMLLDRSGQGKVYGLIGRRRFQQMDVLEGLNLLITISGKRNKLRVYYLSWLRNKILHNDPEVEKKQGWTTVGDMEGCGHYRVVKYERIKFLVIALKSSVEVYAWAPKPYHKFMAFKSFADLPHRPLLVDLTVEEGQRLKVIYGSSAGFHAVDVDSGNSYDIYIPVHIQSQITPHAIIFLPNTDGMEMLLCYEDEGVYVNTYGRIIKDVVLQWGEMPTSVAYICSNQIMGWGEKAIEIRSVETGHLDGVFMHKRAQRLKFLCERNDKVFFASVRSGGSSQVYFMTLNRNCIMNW
UniProt Q9GZY8, sequence (Q9GZY8 whole entry, looked up): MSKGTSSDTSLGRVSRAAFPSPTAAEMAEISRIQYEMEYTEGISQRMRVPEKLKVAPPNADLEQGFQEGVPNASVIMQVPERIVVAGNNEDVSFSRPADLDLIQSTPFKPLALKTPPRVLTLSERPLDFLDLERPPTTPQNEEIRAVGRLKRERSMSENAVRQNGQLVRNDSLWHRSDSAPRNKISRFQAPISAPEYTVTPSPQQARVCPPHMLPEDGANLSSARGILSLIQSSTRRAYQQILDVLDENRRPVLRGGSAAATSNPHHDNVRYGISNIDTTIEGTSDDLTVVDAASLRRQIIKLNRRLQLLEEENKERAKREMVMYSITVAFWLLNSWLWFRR
UniProt O60244, sequence (O60244 whole entry, looked up): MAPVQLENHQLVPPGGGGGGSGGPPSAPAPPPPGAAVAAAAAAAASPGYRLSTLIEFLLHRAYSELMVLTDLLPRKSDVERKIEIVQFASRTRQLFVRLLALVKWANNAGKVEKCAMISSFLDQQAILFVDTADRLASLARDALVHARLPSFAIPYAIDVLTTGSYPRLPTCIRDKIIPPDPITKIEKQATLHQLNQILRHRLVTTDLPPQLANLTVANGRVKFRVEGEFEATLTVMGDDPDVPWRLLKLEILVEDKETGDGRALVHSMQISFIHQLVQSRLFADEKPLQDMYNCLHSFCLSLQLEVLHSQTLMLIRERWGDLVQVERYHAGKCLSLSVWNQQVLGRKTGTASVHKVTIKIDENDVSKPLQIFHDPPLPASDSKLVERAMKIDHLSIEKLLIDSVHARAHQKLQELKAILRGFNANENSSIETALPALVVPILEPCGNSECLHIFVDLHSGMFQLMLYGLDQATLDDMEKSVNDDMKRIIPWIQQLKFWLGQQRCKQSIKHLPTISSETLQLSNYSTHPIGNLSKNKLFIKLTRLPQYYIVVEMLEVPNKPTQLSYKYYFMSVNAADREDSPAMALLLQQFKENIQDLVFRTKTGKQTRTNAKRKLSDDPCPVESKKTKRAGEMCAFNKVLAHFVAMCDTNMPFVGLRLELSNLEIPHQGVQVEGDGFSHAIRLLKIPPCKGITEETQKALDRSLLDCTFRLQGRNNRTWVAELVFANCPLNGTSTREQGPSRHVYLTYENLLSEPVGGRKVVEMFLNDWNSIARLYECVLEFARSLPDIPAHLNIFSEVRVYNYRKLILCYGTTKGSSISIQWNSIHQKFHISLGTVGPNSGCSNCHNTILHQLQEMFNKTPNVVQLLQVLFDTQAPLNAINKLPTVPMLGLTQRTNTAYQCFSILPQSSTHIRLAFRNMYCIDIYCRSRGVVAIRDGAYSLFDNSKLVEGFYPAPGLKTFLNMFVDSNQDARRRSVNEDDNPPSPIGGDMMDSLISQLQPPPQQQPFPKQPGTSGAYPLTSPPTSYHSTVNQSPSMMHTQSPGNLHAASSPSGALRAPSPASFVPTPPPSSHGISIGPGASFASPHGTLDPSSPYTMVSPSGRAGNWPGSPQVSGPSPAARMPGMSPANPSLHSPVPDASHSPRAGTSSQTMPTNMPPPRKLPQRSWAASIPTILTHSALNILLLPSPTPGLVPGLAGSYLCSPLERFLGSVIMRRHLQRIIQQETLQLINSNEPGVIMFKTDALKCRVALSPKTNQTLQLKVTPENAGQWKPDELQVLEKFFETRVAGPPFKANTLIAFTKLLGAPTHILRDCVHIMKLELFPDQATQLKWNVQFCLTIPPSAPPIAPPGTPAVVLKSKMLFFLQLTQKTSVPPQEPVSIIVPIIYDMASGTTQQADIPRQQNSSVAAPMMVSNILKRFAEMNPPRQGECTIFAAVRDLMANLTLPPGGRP
UniProt O00629, sequence (O00629 whole entry, looked up): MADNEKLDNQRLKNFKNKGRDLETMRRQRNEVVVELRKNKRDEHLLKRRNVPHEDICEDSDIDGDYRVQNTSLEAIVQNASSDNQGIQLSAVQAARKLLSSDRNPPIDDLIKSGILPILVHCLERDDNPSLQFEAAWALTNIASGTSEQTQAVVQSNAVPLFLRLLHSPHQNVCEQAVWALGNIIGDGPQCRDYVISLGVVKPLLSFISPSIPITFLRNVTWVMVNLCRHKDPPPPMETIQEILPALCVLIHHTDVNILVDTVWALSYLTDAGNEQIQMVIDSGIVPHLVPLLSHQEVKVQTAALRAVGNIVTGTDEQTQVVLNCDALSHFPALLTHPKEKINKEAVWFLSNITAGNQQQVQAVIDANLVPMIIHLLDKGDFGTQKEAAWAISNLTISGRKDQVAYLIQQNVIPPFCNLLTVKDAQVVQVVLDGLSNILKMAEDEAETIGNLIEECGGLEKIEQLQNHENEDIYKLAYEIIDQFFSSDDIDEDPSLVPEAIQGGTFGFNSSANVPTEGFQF

Target	log2 fold change [1]	log2 fold change [2]	log2 fold change [3]	log2 fold change [4]	log2 fold change [5]	log2 fold change [6]	log2 fold change [7]	log2 fold change [8]	log2 fold change [9]	log2 fold change [10]	log2 fold change [11]	log2 fold change [12]	log2 fold change [13]	log2 fold change [14]	log2 fold change [15]	log2 fold change [16]	log2 fold change [17]	log2 fold change [18]	log2 fold change [19]	log2 fold change [20]
MFF isoform 2 (UniProt Q9GZY8)	0.055	0.028	0	-0.239 (active)	0.022	0.106	-0.031	-0.035	-0.031	0.24	-0.025	-0.039	-0.005	0.008	-0.012	0.002	-0.004	0.007	0.016	-0.026
KRR1 (UniProt Q13601)	-0.039	0.03	-0.228	0.05	-0.037	-0.097	-0.038	0.127	-0.039	0.002	-0.057	0.058	-0.014	0.006	0.012	-0.336 (active)	-0.039	0.018	0.022	-0.08
MRPL19 (UniProt P49406)	-0.026	-0.024	-0.071	-0.094	-0.026	0.029	0.014	0.011	-0.048	0.051	0.001	-0.015	-0.039	-0.004	0.005	-0.055	0.033	0.024	-0.018	-0.044
LIG3 (UniProt P49916)	-0.007	0.006	-0.044	-0.008	0.01	-0.05	-0.004	0.016	-0.046	0.016	0.012	0.002	-0.011	-0.019	0.046	-0.024	-0.004	0.059	0.008	0.011
MARK1 (UniProt Q9P0L2)	0.037	-0.065	-0.175	0.026	-0.002	-0.192	-0.084	0.155	-0.034	0.05	0.035	-0.113	-0.123	-0.019	0.003	0.092	0.023	-0.083	-0.03	-0.072
KPNA4 (UniProt O00629)	0.03	0.011	-0.044	-0.217 (active)	0.012	0.089	-0.018	0.02	0.049	0.155	-0.013	0.006	0.063	0.018	0.003	-0.088	-0.033	-0.012	0	-0.058
MAP1S (UniProt Q66K74)	0.009	-0.06	-0.016	-0.021	0.004	-0.065	0.035	0.003	-0.03	0.049	0.007	-0.022	-0.007	-0.009	0.009	-0.006	0.02	0.026	0	0
LAP3 (UniProt P28838)	-0.021	0.003	-0.102	-0.531 (active)	0.034	0.385 (active)	-0.126	0.02	0.014	0.331 (active)	0.045	-0.006	-0.047	0.016	-0.123	-0.192	-0.008	0.049	0.009	-0.137
METTL7A (UniProt Q9H8H3)	0.023	0.019	0.177	-0.019	0.021	0.226	-0.081	0.071	0.048	0.019	0.168	0.014	0.198	-0.01	0.096	-0.112	0.03	-0.026	-0.055	-0.068
MAP2K7 isoform 4 (UniProt O14733)	0.004	0.204	-0.05	0.081	-0.048	-0.042	-0.04	0.052	-0.06	0.002	0.017	-0.101	-0.093	0	0.22	0.001	-0.024	0.033	0.001	0.002
LARS (UniProt Q9P2J5)	-0.004	-0.015	-0.043	0.047	-0.013	-0.081	0.012	-0.009	-0.048	-0.005	0.012	0.003	-0.065	-0.012	0.038	-0.005	-0.006	0.034	0	-0.024
MED14 (UniProt O60244)	-0.032	-0.006	-0.016	-0.058	-0.033	-0.016	0.046	-0.028	-0.036	0.037	0.027	-0.013	-0.012	-0.015	0.011	-0.021	-0.013	0.011	0.015	0.047
LPCAT1 (UniProt Q8NF37)	0.005	-0.034	-0.031	-0.209	-0.107	0.115	0.006	-0.048	-0.072	0.078	-0.039	0.015	-0.084	0.014	-0.045	0.016	0.046	0.008	0.053	0.033
MINK1 (UniProt Q8N4C8)	-0.084	-0.02	-0.149	0.271	0.026	-0.102	0.014	0.24	-0.158	0.249	-0.227	-0.206	-0.077	0.199	-0.016	-0.062	0.289	0.782 (active)	-0.023	0.02
KIF4B (UniProt Q2VIQ3)	0.03	-0.001	-0.02	0.029	-0.023	-0.051	-0.033	0.015	-0.04	0.035	-0.016	0.034	-0.013	0.049	0.096	-0.08	-0.009	0.037	0.045	-0.078
KLHL36 (UniProt Q8N4N3)	-0.045	-0.006	0.021	-0.075	-0.02	-0.013	0.014	-0.129	0.022	-0.052	0.012	-0.104	-0.021	0.027	0.049	0.043	0.067	0.007	-0.023	-0.014
